# High-throughput results as filed in PubChem.
# Only a selection was taken, and hits are over-represented in it overall.
# Giardia FBPA inh – qHTS Assay for Inhibitors of Fructose-1,6-bisphosphate Aldolase from Giardia Lamblia. purified Giardia FBPA. Potency, µM (top dose mostly 59.6 µM), without a hit: at the top dose activity, negative = inhibition, usual class: inhibitors. hit rate 0.71% among 290,000. AID 2451, 2010; also: potency is read from the fitted curve at half-maximal effect; % is scaled to controls: 0 for no effect and ±100 for the full control effect; nearly all actives have a fitted effect of over 55% in size
#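 Giardia FBPA (40 nM reagent) was preincubated 10 min at RT with compound (up to 57.5 uM final), then substrate plus GAPDH/TPI/NAD/arsenate coupling system with diaphorase/resazurin was added; resorufin fluorescence (525/598 nm) was read after 20 min.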
# CHX counter – Cycloheximide Counterscreen for Small Molecule Inhibitors of Shiga Toxin; cell reporter, cycloheximide protein synthesis inhibition counterscreen; max response, %; hit rate 12% among 300,000; AID 2314, 2010; in the data active = max response mostly above about 13%, no sharp cut-off; inactive = mostly below about 14%; also: read at 38.3 µM for the half of the compounds with a filed dose; 0% is about no effect
# Shiga toxin inh – A qHTS for Small Molecule Inhibitors of Shiga Toxin; inhibition, % at 38.7 µM; Vero cells, Shiga toxin protein synthesis inhibition reporter; hit rate 9.2% among 290,000; in the data active = inhibition mostly above about 28%, no sharp cut-off; inactive = mostly below about 43%; also: 0% is about no effect
# Tb PYK inh – qHTS of Trypanosoma Brucei Inhibitors | hit rate 0.12% among 410,000 | Potency, µM (titrated, usually from 76.8 µM), inactives show top-dose activity, negative = inhibition, actives largely listed as inhibitors | pyruvate kinase (Trypanosoma brucei), Q57TT1 | TbPYK enzyme, Kinase-Glo Plus ATP luminescence, 45 min | AID 624173, 2012; also: potency is read from the fitted curve at half-maximal effect; % is scaled to controls: 0 for no effect and ±100 for the full control effect; nearly all actives have a fitted effect of over 50% in size
#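 Luminescence from Kinase-Glo Plus, added after a 45-minute room-temperature reaction, served as the end-point read-out. The enzyme and substrate were preincubated with compound before ADP (130 uM final) initiated turnover. Concentration-effect curves came from normalized qHTS data.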
# LmPK inh – qHTS Assay for Inhibitors of Leishmania Mexicana Pyruvate Kinase (LmPK); purified LmPK, Kinase-Glo ATP luminescence, 1 h; Potency, µM (titrated, usually from 57.5 µM), for inactives: at the highest dose activity change, negative = inhibition, hits mostly inhibitors; hit rate 0.37% among 290,000; AID 1721, 2009; also: potency is read from the fitted curve at half-maximal effect; % is scaled to controls: 0 for no effect and ±100 for the full control effect
# Target sequence (Q27686 whole entry, looked up): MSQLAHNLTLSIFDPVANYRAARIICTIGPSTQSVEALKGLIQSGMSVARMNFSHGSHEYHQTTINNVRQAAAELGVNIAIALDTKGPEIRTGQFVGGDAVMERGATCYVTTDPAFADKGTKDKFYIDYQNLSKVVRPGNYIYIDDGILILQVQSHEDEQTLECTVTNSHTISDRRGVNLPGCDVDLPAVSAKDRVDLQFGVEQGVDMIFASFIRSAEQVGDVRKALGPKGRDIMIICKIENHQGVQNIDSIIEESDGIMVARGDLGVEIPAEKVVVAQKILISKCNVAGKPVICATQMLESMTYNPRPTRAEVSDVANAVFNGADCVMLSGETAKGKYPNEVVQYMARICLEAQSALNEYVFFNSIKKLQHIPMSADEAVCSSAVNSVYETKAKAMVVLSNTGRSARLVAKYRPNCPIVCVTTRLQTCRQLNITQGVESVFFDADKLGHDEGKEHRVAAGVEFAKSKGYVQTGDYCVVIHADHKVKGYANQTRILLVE
#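 0.1 nM LmPK, 0.5 mM PEP, 0.1 mM ADP; 50 mM imidazole pH 7.2, 7 mM MgCl2, 50 mM KCl; 1 h RT. Kinase-Glo luminescence readout, normalized to no-enzyme (full inhibition) and uninhibited wells.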
# RE007 growth inh – qHTS Assay for Inhibitors of the HIV-1 protein Vpr; S. pombe RE007 Vpr strain, BacTiter-Glo ATP luminescence, 24 h; hit rate 0.21% among 360,000; AID 651644, 2012; Potency, µM (series often up to 92.2 µM), inactives show top-dose activity change, negative = less growth, usual class: inhibitors; active = well fitted falling curve with a large enough effect; inconclusive = small, poorly fitted or top-dose-only effect; inactive = no such curve, though single readings can be large or run the other way; also: potency is read from the fitted curve at half-maximal effect; % is scaled to controls: 0 for no effect and ±100 for the full control effect; nearly all actives have a fitted effect of over 50% in size
#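 Fission yeast strain RE007, carrying one chromosomally integrated HIV-1 vpr copy, was seeded at OD 0.01 in PMG+AL medium with 23 nL pinned compound. After 24 h at 30 °C and 99% humidity, viability was read by BacTiter-Glo luminescence.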
# Starred values were filed as active, the others as inactive; ? = inconclusive; . = no result given; [ ] = dose if it differs, or a comment. Unless noted, calls follow the shape of the dose curve; as a rule, active = well fitted curve in the direction sought with a large enough effect; inconclusive = small, poorly fitted or top-dose-only effect, or another doubt; inactive = no such curve, though single readings can be large; an effect the other way counts as inactive or inconclusive.
SMILES,Giardia FBPA inh,CHX counter,Shiga toxin inh,Tb PYK inh,LmPK inh,RE007 growth inh
COc1cc2c(cc1NC(=S)Nc1ccccc1C)oc1ccccc12,15%,33*,91*,-4%,3%,-15%
COC(=O)N/N=C(\C)c1ccc(C)c([N+](=O)[O-])c1,-1%,19*,17*,-3%,-8%,-4%
O=c1cc(-c2ccccc2O)oc2c1ccc1ccccc12,4%,.,.,.,.,.
CC(=O)N1CCc2cc(CNC(=O)Cc3ccc(F)cc3)ccc21,.,.,.,0%,.,.
CCc1ccc(NC(=O)CSC2=Nc3ccccc3C3=NC(CCC(=O)NCc4cccs4)C(=O)N23)cc1 (centres undefined),.,.,.,-9%,.,.
CC(C)C[C@H](NC(=O)CNC(=O)[C@H](C)NC(=O)[C@H](CC(C)C)NC(=O)[C@H](CCCNC(=N)N)NC(=O)[C@H](Cc1cnc[nH]1)NC(=O)[C@@H](NC(=O)[C@@H](NC(=O)[C@@H]1CSSC[C@H](NC(=O)[C@@H](N)CO)C(=O)N[C@@H](CC(N)=O)C(=O)N[C@@H]([C@@H](C)O)C(=O)N[C@@H](C)C(=O)N[C@@H]([C@@H](C)O)C(=O)N1)C(C)C)[C@@H](C)O)C(=O)N[C@@H](CC(C)C)C(=O)N[C@@H](CO)C(=O)N[C@@H](CCCNC(=N)N)C(=O)N[C@@H](CO)C(=O)NCC(=O)NCC(=O)N[C@H](C(=O)N[C@H](C(=O)N[C@@H](CCCCN)C(=O)N[C@@H](CC(=O)O)C(=O)N[C@@H](CC(N)=O)C(=O)N[C@@H](Cc1ccccc1)C(=O)N[C@H](C(=O)N1CCC[C@H]1C(=O)N[C@H](C(=O)N[C@@H](CC(N)=O)C(=O)N[C@H](C(=O)NCC(=O)N[C@@H](CO)C(=O)N[C@@H](CCCCN)C(=O)N[C@@H](C)C(=O)N[C@@H](Cc1ccccc1)C(N)=O)C(C)C)[C@@H](C)O)C(C)C)C(C)C)C(C)C,-3%,-5,-8,.,.,.
Cc1ccc2nc(N/N=C/c3ccco3)cc(C)c2c1,-13%,51*,72*,-5%,-3%,-11%
CCOc1ccccc1/C=C(\NC(=O)c1ccccc1)C(=O)NCCC(=O)O,2%,32,43*,2%,-1%,5%
CCCCN(C(=O)CSc1n[nH]c(-c2ccc(C)cc2)n1)c1c(N)n(CCCC)c(=O)[nH]c1=O,.,.,.,-5%,.,0%
CSc1ccc(/C=C/C(=O)c2c(O)cc(C)oc2=O)cc1,-5%,37*,52*,-6%,?,-27%
CCOc1ccccc1CNC(=O)c1cc2n(n1)CCCN(Cc1ccc(C)cc1)C2=O,.,.,.,-1%,.,.
CCOc1ccc(NC(=O)c2cc(S(=O)(=O)N3CCc4ccccc43)ccc2F)cc1,.,.,.,-5%,.,.
C=C(CCC(=O)c1ccccc1)C(=O)c1ccccc1,5%,17*,4,-11%,-1%,32µM*
Cc1coc2c1C(=O)C(=O)c1c-2ccc2c(C)cccc12,1.3µM*,18*,35*,-18%,-2%,-14%
O=C(Nc1ccc(F)cc1)Nc1nnc(-c2ccco2)s1,-1%,53*,112*,4%,-5%,9%
COc1cccc(-c2cc(C(=O)N3CCCc4ccccc43)no2)c1,1%,28*,46*,6%,7%,-9%
CCc1cc(=O)n2c([nH]c3ccccc32)c1C#N,-25%,44*,42*,2%,-19%,8%
C=CCNc1oc(/C=C/c2ccccc2)nc1C#N,-6%,37*,74*,5%,4%,-5%
COc1ccc(CNC(=O)Cn2ncc3c4ccccc4n(Cc4cccc(Cl)c4)c3c2=O)cc1,.,.,.,1%,.,.
CC(=O)c1ccc(Nc2nc(C(N)CC(C)C)cs2)cc1 (centres undefined),.,.,.,0%,.,5%
CC1CCN(c2nc3ccc(C(=O)NCCCN4CCCCC4C)cc3s2)CC1 (centres undefined),-4%,29*,34*,-4%,-8%,-9%
CCC(=O)Nc1ccc(CC)cc1-c1nc2ccccc2n(CC(=O)Nc2cccc(Cl)c2)c1=O,.,.,.,-2%,.,.
O=C(COc1ccc(F)cc1)N1CCCc2ccccc21,-1%,11,44,8%,-1%,-7%
CN(C)c1c([N+](=O)[O-])cc(N2C(=O)C=CC2=O)cc1[N+](=O)[O-],.,.,.,7.9µM*,.,27%
Cc1ccc(CN2CCC(CNC(=O)c3cc4ccc5cccnc5c4[nH]3)CC2)cc1,.,.,.,-3%,.,.
SMILES,Giardia FBPA inh,CHX counter,Shiga toxin inh,Tb PYK inh,LmPK inh,RE007 growth inh
O=C(Cn1cnc2ccccc2c1=O)Nc1ccc2c(c1)OCCO2,1%,46*,90*,6%,2%,-4%
O=C(NC1CCCCCCC1)c1ccc(F)cc1,-1%,46*,71*,-6%,-7%,-15%
CCOc1ccc(CC(=O)Nc2nnc3n2CCS3)cc1,.,.,.,-2%,.,.
S=C1Nc2ccccc2CS1,.,.,.,-9%,.,-9%
O=C1NCCN/C1=C\C(=O)c1ccc(Br)cc1,2%,45*,64*,-2%,-1%,2%
C/C(=N\NC(=O)c1nnn(-c2nonc2N)c1C)c1ccc(OCc2ccccc2)cc1,.,22*,57*,1%,7%,-2%
CC/C(C)=N/N1C(=O)c2ccccc2NC1(C)CC (centres undefined),6%,30*,77*,-2%,1%,-17%
CSCCC(N=C(NS(=O)(=O)c1ccc(C)cc1)c1ccccc1)C(=O)O (centres undefined),1%,-1,18,9%,1%,-13%
COc1cc2c(cc1NC(=O)c1cccc(S(=O)(=O)N(C)C)c1)oc1ccccc12,12%,25*,67*,2%,4%,-5%
Cc1cccc(NC(=S)N2CCN(c3cc(C)ccc3C)CC2)c1,7%,2,-20,0%,-1%,-11%
O=C(Nc1ccc(Cl)cc1)C(c1ccccc1)N(CCO)CCO (centres undefined),-2%,3,13,4%,2%,4%
O=C(Cc1ccc(Cl)cc1)NC1CCCCCC1,5%,20*,21,-3%,1%,7%
COc1ccccc1N=Nc1nc(-c2ccccc2)c(-c2ccccc2)[nH]1,14%,12*,-1,-4%,-3%,1%
Cc1c(NCc2nc3ccccc3[nH]2)c(=O)n(-c2ccccc2)n1C,-2%,29*,57,4%,0%,-3%
CN1\C(=C/C=C/C=C/C=[N+](C)C)C(C)(C)c2ccccc21,-16%,8,-7,?,10µM*,?
CCCN(Cc1ccccc1)C(=O)Nc1ccc2c(c1)nnn2C,-19%,19*,40*,1%,-1%,1%
O=C(NCCSc1ccccc1)c1ccccc1,4%,31*,114*,-30%,-9%,-23%
CCc1nc2ccc(C(=O)NCCOc3ccc(OC)cc3)cn2c1N(C)Cc1nccn1C,.,.,.,-3%,.,-15%
Cc1ccc(/C=N/c2sc3c(c2C#N)CCCCC3)o1,-29%,-2,6,?,?,-17%
COc1ccc(N2c3ccccc3CN(Cc3ccccc3)CC2Cc2cc(OC)c(OC)c(OC)c2)cc1 (centres undefined),.,.,.,0%,.,0%
COc1ccc(CNC(=O)c2nc(Cn3nc(C)c(Br)c3C)no2)cc1OC,.,.,.,0%,.,.
CCCCOc1ccc(CSc2n[nH]c(C)n2)cc1,-5%,33*,93*,-12%,-2%,-28%
COc1ccc(-c2cc(=Nc3c(C)n(C)n(-c4ccccc4)c3=O)c3ccccc3o2)cc1,-17%,41*,48*,0%,-3%,-16%
Cc1ccnc(NC(=O)c2ccc3c(c2)C(=O)N(CC(C)C)C3=O)c1,.,-2,-11,-3%,-5%,-11%
